Screening data as filed in PubChem.
Rab9 promoter act: qHTS Assay for Rab9 Promoter Activators; Huh7 Rab9 promoter-luciferase reporter, luminescence, 24 h; Potency, µM (highest dose often 9.22 µM), most hits filed as activators; actives 2.8% (n = 320,000); AID 485297, 2010; also: nearly all actives have a fitted effect of over 60% in size
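Cells were plated at 1500 per well in reduced-serum medium with 10% FBS and left 2 h. Compound in DMSO was then added for 24 h at 37 °C. Reporter signal was read by luminescence after 10 min with luciferase detection reagent.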
NPC1 promoter act: qHTS Assay for NPC1 Promoter Activators; AID 485313, 2010; actives 2.4% (n = 320,000); Potency, µM (titrated, usually from 9.22 µM), hits mostly activators; Huh7 NPC1 promoter luciferase reporter, 24 h; also: nearly all actives have a fitted effect of over 60% in size
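Cells: Huh7 expressing luciferase under the NPC1 promoter, 1500/well. Seeded 2 h, compound added, incubated 24 h at 37 °C. Luciferase reagent, 10 min ambient, then luminescence.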
SMN2 splice enh: qHTS Assay for Enhancers of SMN2 Splice Variant Expression. Potency, µM (titrated, usually from 46.1 µM), usual class: activators. HEK293 SMN2-luciferase splicing reporter, luminescence, 30-36 h. actives 2.8% (n = 210,000). AID 1458, 2008; also: nearly all actives have a fitted effect of over 55% in size
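qHTS luciferase splicing reporter: luminescence rises when SMN2 exon 7 is included in transfected HEK293 cells. Compound exposure lasted 30-36 h at 37C, with 4.5 mM final sodium butyrate as control, followed by a ONE-Glo read.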
FLuc counter: qHTS profiling assay for firefly luciferase inhibitor/activator using purifed enzyme and Km concentrations of substrates (counterscreen for miR-21 project); purified FLuc, Km substrates, luminescence inhibition; Potency, µM (titrated, usually from 57.5 µM), usual class: inhibitors; actives 6.9% (n = 360,000); also: nearly all actives have a fitted effect of over 55% in size
Target sequence (P08659 whole entry, looked up): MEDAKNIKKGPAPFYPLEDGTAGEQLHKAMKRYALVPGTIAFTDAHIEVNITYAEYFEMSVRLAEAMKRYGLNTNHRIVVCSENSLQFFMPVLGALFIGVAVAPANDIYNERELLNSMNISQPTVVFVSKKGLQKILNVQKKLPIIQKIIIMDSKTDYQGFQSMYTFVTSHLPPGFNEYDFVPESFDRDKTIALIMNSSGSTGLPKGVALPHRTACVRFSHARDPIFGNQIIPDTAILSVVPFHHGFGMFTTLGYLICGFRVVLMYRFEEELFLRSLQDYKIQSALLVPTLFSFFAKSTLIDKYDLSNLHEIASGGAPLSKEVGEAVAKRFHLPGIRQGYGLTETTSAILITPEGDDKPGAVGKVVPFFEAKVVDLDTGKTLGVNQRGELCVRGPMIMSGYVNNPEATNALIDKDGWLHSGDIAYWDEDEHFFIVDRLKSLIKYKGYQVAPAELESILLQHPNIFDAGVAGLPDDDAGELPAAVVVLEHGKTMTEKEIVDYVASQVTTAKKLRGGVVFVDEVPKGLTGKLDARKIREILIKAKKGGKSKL
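Purified P. pyralis luciferase (10nM final) with 10uM D-luciferin and 10uM ATP (Km levels) in 50mM Tris acetate pH 7.5, 10mM Mg acetate, 0.01% Tween-20, 0.05% BSA; qHTS 6-point titration, ~60 µM downward; luminescence read.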
ELG1 genotox: qHTS screen for small molecules that induce genotoxicity in human embryonic kidney (HEK293T) cells expressing luciferase-tagged ELG1. HEK293T ELG1-luciferase reporter, luminescence, 16 h. Potency, µM (series often up to 46 µM), most hits filed as activators. actives 1.3% (n = 330,000); also: nearly all actives have a fitted effect of over 60% in size
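Genotoxicity was scored as increased ELG1-luciferase reporter signal, measured by ONE-Glo luminescence (30 min, room temperature). Compound or vehicle exposure of the HEK293T reporter cells lasted 16 hr at 37°C.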
ELG1 repair inh: qHTS screen for small molecules that inhibit ELG1-dependent DNA repair in human embryonic kidney (HEK293T) cells expressing luciferase-tagged ELG1. actives 2.3% (n = 330,000). Potency, µM (titrated, usually from 46.1 µM), usual class: inhibitors. HEK293T ELG1-luciferase reporter, luminescence, 16 h; DNA damage induced by 5-fluorouridine; also: nearly all actives have a fitted effect of over 55% in size
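In this reporter screen, reduction of luminescence relative to DMSO vehicle indicated activity. Compounds and 5-fluorouridine were added together to 2,000 cells per well, incubated for 16 hr at 37 °C, then developed with ONE-Glo.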
Large screens that a line does not name were inactive. Only some compounds are listed: those with a hit (about 9.2% of all), similar ones and a draw of the others. Calls follow the shape of the dose curve; as a rule, active = well fitted curve in the direction sought with a large enough effect; inconclusive = small, poorly fitted or top-dose-only effect, or another doubt; inactive = no such curve, though single readings can be large; an effect the other way counts as inactive or inconclusive.

COCCCNC(=O)c1cc(Nc2ccc(OC)cc2OC)nc2ccccc12	FLuc counter 19µM (no result: SMN2 splice enh)
COc1ccc(N2CC(NC(=O)COc3cccc(C)c3)CC2=O)cc1OC (stereo not given)	none (no result: Rab9 promoter act, NPC1 promoter act, SMN2 splice enh, ELG1 genotox, ELG1 repair inh)
COc1cc(/C=N/N(C)C)ccc1OC(=O)c1cccs1	FLuc counter 26.9µM
CCCCOc1ncnc2c1[nH]c1ccc(OCC)cc12	none
Cc1ccn(C)c(=N)c1	none (no result: SMN2 splice enh)
Cc1ccccc1C1=NC(c2ccc(F)cc2F)ON1 (stereo not given)	FLuc counter 23.9µM, ELG1 genotox 11.2µM, ELG1 repair inh inconclusive
Cc1cc(C(=O)NC2=NCCS2)cs1	Rab9 promoter act 1.6µM, NPC1 promoter act 2.5µM, SMN2 splice enh 11µM, FLuc counter 8.5µM, ELG1 genotox 16µM, ELG1 repair inh inconclusive
Cc1ccc(NC(=O)CN(C)CC(=O)Nc2c(C)cccc2C)c(Br)c1	ELG1 repair inh 7.31µM
CC(=O)Nc1ccc(-c2csc(NCc3ccco3)n2)cc1	Rab9 promoter act 2µM, NPC1 promoter act 2.51µM, SMN2 splice enh 12.6µM, FLuc counter 7.57µM, ELG1 genotox inconclusive, ELG1 repair inh inconclusive
COCCNC(=O)/C(C#N)=C/c1ccc(-c2ccc(S(=O)(=O)N3CCOCC3)cc2)o1	ELG1 repair inh 16µM
COc1ccc(-n2nc(C(=O)NCC(=O)Nc3cc(OC)ccc3OC)c3ccccc3c2=O)cc1	ELG1 repair inh 13µM (no result: SMN2 splice enh)
CCc1noc(C)c1C(=O)Nc1cc(Cl)ccc1N1CCCC1	none (no result: SMN2 splice enh)
COc1ccc(C2CC(c3ccccc3)=NN2C(=O)COC(=O)c2cccc(O)c2)cc1 (stereo not given)	ELG1 repair inh 16µM (no result: Rab9 promoter act, NPC1 promoter act, SMN2 splice enh, FLuc counter)
COc1ccccc1-c1noc(-c2ccccc2C(=O)NCC2CCCO2)n1 (stereo not given)	FLuc counter 15µM (no result: SMN2 splice enh)
CCN(CC)C(=S)SCC(=O)c1c(C)[nH]c2ccccc12	SMN2 splice enh inconclusive, FLuc counter inconclusive
O=C(NNC(=O)C12CC3CC(CC(C3)C1)C2)c1ccccc1F	none (no result: SMN2 splice enh)
Nc1ccc(C#Cc2ccc3c(=O)c4ccccc4oc3c2)cc1	Rab9 promoter act 3.5µM, NPC1 promoter act 2.2µM, FLuc counter inconclusive, ELG1 genotox inconclusive, ELG1 repair inh inconclusive (no result: SMN2 splice enh)
Cc1c(C(=O)Oc2ccc(-c3cnc4ccccc4n3)cc2)cccc1[N+](=O)[O-]	Rab9 promoter act inconclusive, NPC1 promoter act inconclusive, FLuc counter inconclusive, ELG1 genotox inconclusive, ELG1 repair inh inconclusive
COc1ccc(-c2cnn3c(C)cc(C)nc23)cc1OC	none (no result: Rab9 promoter act, NPC1 promoter act, SMN2 splice enh, ELG1 genotox, ELG1 repair inh)
O=C(Nc1ccon1)c1csc2ccccc12	SMN2 splice enh inconclusive
COCCN1Cc2cccc(C(=O)Nc3cccc(-c4nc5ccccc5[nH]4)c3)c2C1=O	FLuc counter inconclusive, ELG1 repair inh 4.11µM (no result: SMN2 splice enh)
CCC(=O)Nc1ccc(C)cc1-c1nc2ccccc2n(C(C)C(=O)Nc2ccccc2CC)c1=O (stereo not given)	none (no result: Rab9 promoter act, NPC1 promoter act, SMN2 splice enh, ELG1 genotox, ELG1 repair inh)
C/C(=N\OC(=O)c1cccc(C)c1)c1sc(-c2ccccc2)nc1C	Rab9 promoter act 2.8µM, NPC1 promoter act 4µM, SMN2 splice enh inconclusive, ELG1 genotox 5.8µM, ELG1 repair inh inconclusive
CCC(=O)N1CCc2cc(Br)cc(S(=O)(=O)N3CCN(c4cc(C)ccc4C)CC3)c21	none (no result: Rab9 promoter act, NPC1 promoter act, ELG1 genotox, ELG1 repair inh)
CC1=C(C(=O)N2CCCCC2)C(c2ccc(Cl)cc2)n2c(nc3ccccc32)N1 (stereo not given)	none (no result: Rab9 promoter act, NPC1 promoter act, ELG1 genotox, ELG1 repair inh)
Cn1nc(C(=O)Nc2nc3ccccc3[nH]2)ccc1=O	Rab9 promoter act 2.2µM, NPC1 promoter act inconclusive, SMN2 splice enh 13µM, FLuc counter 17µM, ELG1 repair inh inconclusive
COc1cc(C[C@@H]2C(=O)OC[C@H]2Cc2ccc(OC)c(OC)c2)ccc1O	none (no result: SMN2 splice enh)
CCOc1cc(N2CCOCC2)c(OCC)cc1NC(=O)CSc1ccccc1C(=O)O	none (no result: SMN2 splice enh)
Cc1ccc(Nc2nc(C(N)=O)c(NC(=O)c3ccccc3Br)s2)cc1	none (no result: Rab9 promoter act, NPC1 promoter act, SMN2 splice enh, ELG1 genotox, ELG1 repair inh)
CCOC(=O)C(=CNc1ccc(N2CCOCC2)cc1)C(=O)OCC	none (no result: SMN2 splice enh)
